# Measured values: the supplement of paper PMC9446081
# ± gives the standard deviation of the averaged measurements.
# What was measured:
# Experiment in all cases: relative enzymatic activity vs untreated control (fraction); higher = less inhibition
# Details in all cases: 100 µM; incubation time: 2 h at 37 C
# DNA gyrase = tested on: DNA gyrase
# Description: (§1)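 In vitro enzymatic inhibition assays (ProFoldin kits) for 12 purified essential E. coli enzymes or complexes, each treated with 218 active antibacterial compounds at 100 µM for 2 h at 37°C. Read-outs were fluorescence or absorbance (phosphate detection, dye binding), converted to activity via standard curves and expressed relative to untreated DMSO controls.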
# DNA helicase = DNA helicase (UniProt P0ACB1)
# DNA helicase, sequence (P0ACB1 whole entry): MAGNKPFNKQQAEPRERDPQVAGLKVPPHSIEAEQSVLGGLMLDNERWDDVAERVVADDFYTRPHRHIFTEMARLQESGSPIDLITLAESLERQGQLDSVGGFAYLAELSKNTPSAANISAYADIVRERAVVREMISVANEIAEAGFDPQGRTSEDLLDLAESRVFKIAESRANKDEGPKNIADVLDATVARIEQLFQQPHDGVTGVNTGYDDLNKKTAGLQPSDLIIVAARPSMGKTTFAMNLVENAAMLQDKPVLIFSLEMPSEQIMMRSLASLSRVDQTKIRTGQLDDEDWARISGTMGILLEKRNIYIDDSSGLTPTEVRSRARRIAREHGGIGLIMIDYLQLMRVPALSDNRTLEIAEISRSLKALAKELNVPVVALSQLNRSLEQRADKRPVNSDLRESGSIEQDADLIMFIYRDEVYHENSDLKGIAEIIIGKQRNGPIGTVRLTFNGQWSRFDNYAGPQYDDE
# Description: as §1
# DNA ligase = DNA ligase (UniProt B1XA82)
# DNA ligase, sequence (B1XA82 whole entry): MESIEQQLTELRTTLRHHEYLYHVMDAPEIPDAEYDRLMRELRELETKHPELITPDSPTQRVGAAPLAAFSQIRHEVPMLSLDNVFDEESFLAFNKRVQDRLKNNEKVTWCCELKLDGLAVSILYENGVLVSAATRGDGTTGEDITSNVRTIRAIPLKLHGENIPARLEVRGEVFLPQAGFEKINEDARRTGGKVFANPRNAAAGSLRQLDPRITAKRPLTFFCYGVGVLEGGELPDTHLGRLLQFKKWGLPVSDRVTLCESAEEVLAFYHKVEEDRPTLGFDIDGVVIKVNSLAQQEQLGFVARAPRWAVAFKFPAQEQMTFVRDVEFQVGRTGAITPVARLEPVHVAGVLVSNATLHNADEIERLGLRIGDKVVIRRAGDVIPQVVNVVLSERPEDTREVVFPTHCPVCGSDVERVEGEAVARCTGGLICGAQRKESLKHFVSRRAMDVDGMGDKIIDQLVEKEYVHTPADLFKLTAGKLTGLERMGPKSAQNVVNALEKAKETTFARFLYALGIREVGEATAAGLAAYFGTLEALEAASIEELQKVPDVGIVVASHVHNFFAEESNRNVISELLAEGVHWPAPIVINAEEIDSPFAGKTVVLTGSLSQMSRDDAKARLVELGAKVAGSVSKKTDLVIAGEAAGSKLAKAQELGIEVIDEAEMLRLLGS
# Description: as §1
# DNA polymerase = DNA polymerase (UniProt P10443)
# DNA polymerase, sequence (P10443 whole entry): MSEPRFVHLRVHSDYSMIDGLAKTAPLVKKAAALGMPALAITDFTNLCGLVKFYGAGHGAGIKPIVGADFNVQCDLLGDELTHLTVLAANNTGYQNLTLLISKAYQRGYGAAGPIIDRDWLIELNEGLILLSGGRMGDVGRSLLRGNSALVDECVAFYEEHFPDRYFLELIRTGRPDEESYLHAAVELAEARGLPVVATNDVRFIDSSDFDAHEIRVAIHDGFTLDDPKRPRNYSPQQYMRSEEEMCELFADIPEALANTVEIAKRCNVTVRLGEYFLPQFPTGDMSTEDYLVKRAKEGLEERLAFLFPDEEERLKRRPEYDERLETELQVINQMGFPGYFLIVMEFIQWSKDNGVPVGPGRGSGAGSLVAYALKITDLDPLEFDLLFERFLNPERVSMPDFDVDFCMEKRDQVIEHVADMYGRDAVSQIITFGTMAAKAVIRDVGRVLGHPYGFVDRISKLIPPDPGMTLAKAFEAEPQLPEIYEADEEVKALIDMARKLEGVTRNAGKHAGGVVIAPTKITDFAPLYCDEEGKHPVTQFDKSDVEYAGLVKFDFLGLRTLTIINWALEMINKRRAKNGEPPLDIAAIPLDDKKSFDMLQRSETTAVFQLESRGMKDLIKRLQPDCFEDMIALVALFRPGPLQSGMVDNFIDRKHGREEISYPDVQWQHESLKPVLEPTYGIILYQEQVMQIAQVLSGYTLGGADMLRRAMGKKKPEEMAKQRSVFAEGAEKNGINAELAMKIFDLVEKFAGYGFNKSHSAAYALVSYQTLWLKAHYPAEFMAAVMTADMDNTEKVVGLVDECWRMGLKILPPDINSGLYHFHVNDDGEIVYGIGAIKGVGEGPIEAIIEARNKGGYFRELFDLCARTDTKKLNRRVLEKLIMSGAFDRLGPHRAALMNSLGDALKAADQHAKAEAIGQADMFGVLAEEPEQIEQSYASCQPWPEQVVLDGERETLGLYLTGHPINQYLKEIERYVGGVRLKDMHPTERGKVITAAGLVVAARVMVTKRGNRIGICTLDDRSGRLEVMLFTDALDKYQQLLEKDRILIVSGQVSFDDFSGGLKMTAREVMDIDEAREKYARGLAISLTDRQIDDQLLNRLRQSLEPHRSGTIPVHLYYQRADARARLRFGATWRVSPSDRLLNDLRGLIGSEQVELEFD
# Description: as §1
# DNA primase = DNA primase (UniProt P0ABS7)
# DNA primase, sequence (P0ABS7 whole entry): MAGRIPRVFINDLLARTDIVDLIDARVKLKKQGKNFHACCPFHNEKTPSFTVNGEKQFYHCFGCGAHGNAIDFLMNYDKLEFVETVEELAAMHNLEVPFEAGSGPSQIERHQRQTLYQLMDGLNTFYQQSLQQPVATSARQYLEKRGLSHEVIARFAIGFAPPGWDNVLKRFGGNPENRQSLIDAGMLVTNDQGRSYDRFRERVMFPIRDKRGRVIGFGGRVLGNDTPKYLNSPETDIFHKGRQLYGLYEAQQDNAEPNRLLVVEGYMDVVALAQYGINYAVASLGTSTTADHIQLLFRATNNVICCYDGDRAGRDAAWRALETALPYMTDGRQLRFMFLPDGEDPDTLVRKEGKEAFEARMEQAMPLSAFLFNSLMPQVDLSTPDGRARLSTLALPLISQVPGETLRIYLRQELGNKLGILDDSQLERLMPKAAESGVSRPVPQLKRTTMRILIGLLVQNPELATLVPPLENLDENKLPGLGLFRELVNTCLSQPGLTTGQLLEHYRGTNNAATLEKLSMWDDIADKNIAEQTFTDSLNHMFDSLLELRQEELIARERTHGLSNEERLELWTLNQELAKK
# Description: as §1
# GlmU = GlmU (UniProt A7ZTU1)
# GlmU, sequence (A7ZTU1 whole entry, looked up): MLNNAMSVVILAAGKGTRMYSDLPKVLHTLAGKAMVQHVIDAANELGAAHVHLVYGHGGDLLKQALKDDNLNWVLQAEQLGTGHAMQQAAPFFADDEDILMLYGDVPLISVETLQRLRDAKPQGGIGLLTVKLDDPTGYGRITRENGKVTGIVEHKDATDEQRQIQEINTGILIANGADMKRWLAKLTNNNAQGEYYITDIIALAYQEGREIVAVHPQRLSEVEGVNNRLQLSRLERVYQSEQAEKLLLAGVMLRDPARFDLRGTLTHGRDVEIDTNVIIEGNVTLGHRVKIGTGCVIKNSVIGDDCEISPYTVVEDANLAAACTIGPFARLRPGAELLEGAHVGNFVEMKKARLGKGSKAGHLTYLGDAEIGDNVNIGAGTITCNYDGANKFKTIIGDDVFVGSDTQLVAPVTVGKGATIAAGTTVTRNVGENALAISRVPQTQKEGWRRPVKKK
# Description: as §1
# Guanlyate kinase = Guanlyate kinase (UniProt Q0TBG1)
# Guanlyate kinase, sequence (Q0TBG1 whole entry): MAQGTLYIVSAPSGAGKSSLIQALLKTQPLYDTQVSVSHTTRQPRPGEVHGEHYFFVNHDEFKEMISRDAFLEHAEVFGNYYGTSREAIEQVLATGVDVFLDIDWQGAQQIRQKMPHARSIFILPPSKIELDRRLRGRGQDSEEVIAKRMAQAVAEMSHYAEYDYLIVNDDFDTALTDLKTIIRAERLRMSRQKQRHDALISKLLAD
# Description: as §1
# MurA = MurA (UniProt Q3YX52)
# MurA, sequence (Q3YX52 whole entry): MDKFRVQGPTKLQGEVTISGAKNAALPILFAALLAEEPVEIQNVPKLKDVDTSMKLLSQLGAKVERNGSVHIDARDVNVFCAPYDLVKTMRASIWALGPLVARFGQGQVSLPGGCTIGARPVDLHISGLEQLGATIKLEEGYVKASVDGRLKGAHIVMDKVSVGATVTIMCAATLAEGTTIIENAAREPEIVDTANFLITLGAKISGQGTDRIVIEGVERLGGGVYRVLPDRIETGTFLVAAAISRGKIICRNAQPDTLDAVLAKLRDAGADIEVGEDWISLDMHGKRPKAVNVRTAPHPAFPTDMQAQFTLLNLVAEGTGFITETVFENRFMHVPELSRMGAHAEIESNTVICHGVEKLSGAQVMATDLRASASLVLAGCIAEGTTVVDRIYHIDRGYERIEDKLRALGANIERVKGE
# Description: as §1
# RNA polymerase = tested on: RNA polymerase
# Description: as §1
Structure (SMILES),relative enzymatic activity (DNA gyrase),relative enzymatic activity (DNA helicase),relative enzymatic activity (DNA ligase),relative enzymatic activity (DNA polymerase),relative enzymatic activity (DNA primase),relative enzymatic activity (GlmU),relative enzymatic activity (Guanlyate kinase),relative enzymatic activity (MurA),relative enzymatic activity (RNA polymerase)
COP(=S)(OC)Oc1cc(Cl)c(Cl)cc1Cl,1.01 ± 0.21,0.105 ± 0.011,0.991 ± 0.28,1.39 ± 0.45,0.737 ± 0.2,1.09 ± 0.043,1.07 ± 0.027,0.585 ± 0.13,0.851 ± 0.025
CC(=O)Oc1ccc(Cl)c2cccnc12,0.756 ± 0.36,0.577 ± 0.29,0.965 ± 0.18,1.09 ± 0.17,0.8364 ± 0.0049,0.987 ± 0.052,0.892 ± 0.12,0.873 ± 0.19,0.7397 ± 0.0065
Cn1ncnc2c(=O)n(C)c(=O)nc1-2,0.373 ± 0.21,0.533 ± 0.13,1.08 ± 0.28,0.994 ± 0.056,0.758 ± 0.047,0.966 ± 0.021,0.88 ± 0.059,0.129 ± 0.027,0.587 ± 0.6
CCCCCCCCCCCCCCCC[N+](C)(C)C.[Br-],1.21 ± 0.19,0.026 ± 0.0026,0.171 ± 0.036,0.0569 ± 0.0052,0.371 ± 0.042,0.235 ± 0.047,0.6144 ± 0.0056,0.0751 ± 0.018,0.162 ± 0.021
Cc1nc2c(=O)n(C)c(=O)nc-2n(C)n1,0.498 ± 0.2,0.6 ± 0.18,0.827 ± 0.053,1.04 ± 0.11,0.8 ± 0.023,0.927 ± 0.071,0.881 ± 0.045,0.131 ± 0.035,0.925 ± 0.15
CN(C)[C@@H]1C(=O)C(C(N)=O)=C(O)[C@@]2(O)C(O)=C3C(=O)c4c(O)cccc4[C@](C)(O)[C@H]3C[C@@H]12,1.15 ± 0.25,0.475 ± 0.031,1.06 ± 0.1,1.11 ± 0.24,0.753 ± 0.025,1.05 ± 0.084,0.836 ± 0.089,0.144 ± 0.0081,0.809 ± 0.1
CN(C)[C@@H]1C(=O)[C@@H](C(N)=O)C(=O)[C@@]2(O)C(=O)[C@H]3C(=O)c4c(O)ccc(Cl)c4[C@@](C)(O)[C@H]3C[C@@H]12,0.69 ± 0.15,0.484 ± 0.12,0.931 ± 0.077,0.474 ± 0.67,0.778 ± 0.016,1.01 ± 0.018,0.879 ± 0.079,0.617 ± 0.21,0.739 ± 0.086
Cc1c(N)nc([C@H](CC(N)=O)NC[C@@H](N)C(N)=O)nc1C(=O)N[C@H](C(=O)N[C@@H](C)[C@H](O)[C@@H](C)C(=O)N[C@@H](C(=O)NCCc1nc(-c2nc(C(=O)NCCC[S+](C)C)cs2)cs1)[C@@H](C)O)[C@@H](O[C@H]1O[C@H](CO)[C@H](O)[C@@H](O)[C@H]1O[C@H]1O[C@H](CO)[C@@H](O)[C@H](OC(N)=O)[C@@H]1O)c1cnc[nH]1,0.0494 ± 0.07,0.504 ± 0.71,1.121 ± 0.005,0.911 ± 0.2,0.801 ± 0.0016,1.06 ± 0.057,1.03 ± 0.061,0.787 ± 0.087,0.875 ± 0.077
O=S(=O)(O)O.Oc1cccc2cccnc12,0.857 ± 0.31,0.653 ± 0.14,1.05 ± 0.1,1.34 ± 0.49,0.441 ± 0.18,0.987 ± 0.048,0.981 ± 0.14,0.768 ± 0.011,0.862 ± 0.094
Oc1cc(Cl)ccc1Oc1ccc(Cl)cc1Cl,1.04 ± 0.057,0.187 ± 0.1,0.856 ± 0.26,0.495 ± 0.69,0.839 ± 0.013,1.113 ± 0.0014,1 ± 0.059,0.846 ± 0.081,0.935 ± 0.17
CCn1cc(C(=O)[O-])c(=O)c2cc3c(cc21)OCO3.[K+],0.128 ± 0.074,0.576 ± 0.11,1.21 ± 0.081,1.08 ± 0.18,0.826 ± 0.033,0.959 ± 0.029,0.892 ± 0.14,0.798 ± 0.13,0.7827 ± 0.0058
[O-][n+]1ccccc1[S][Zn][S]c1cccc[n+]1[O-],0.849 ± 0.41,0.647 ± 0.14,1.08 ± 0.083,1.1 ± 0.13,0.788 ± 0.27,1.03 ± 0.0055,1.06 ± 0.052,0.109 ± 0.033,0.954 ± 0.052
CN(C)[C@@H]1C(=O)[C@H](C(N)=O)C(=O)[C@@]2(O)C(=O)[C@@H]3C(=O)c4c(O)cccc4[C@@](C)(O)[C@H]3C[C@@H]12,0.891 ± 0.31,0.615 ± 0.21,0.943 ± 0.033,0.874 ± 0.1,0.801 ± 0.02,1.03 ± 0.011,0.846 ± 0.13,0.379 ± 0.13,0.7359 ± 0.0054
CC(=O)[O][Hg][c]1ccccc1,0.0283 ± 0.04,0.415 ± 0.038,1.16 ± 0.04,0.285 ± 0.017,0.749 ± 0.28,0.987 ± 0.21,3.32 ± 0.43,0.474 ± 0.35,0.462 ± 0.044
O=C1C=C2C(=CCOC2O)O1 (stereo unspecified),0.0893 ± 0.13,0.409 ± 0.021,1.08 ± 0.17,0.547 ± 0.19,0.632 ± 0.14,0.811 ± 0.21,1.09 ± 0.049,0.0624 ± 0.018,0.56 ± 0.17
O=[N+]([O-])c1ccc(N(CCO)CCO)c2c1no[n+]2[O-],1.22 ± 0.18,0.793 ± 0.094,1.49 ± 0.15,0.69 ± 0.21,0.559 ± 0.099,0.935 ± 0.067,0.448 ± 0.049,0.106 ± 0.026,0.679 ± 0.032
CNC1C(O)C(OC2C(N)CC(N)C(OC3OC(C(C)O)C(O)C(O)C3N)C2O)OCC1(C)O (stereo unspecified),1.19 ± 0.12,0.447 ± 0.021,1 ± 0.031,1.37 ± 0.52,0.749 ± 0.25,0.973 ± 0.059,0.936 ± 0.045,0.77 ± 0.12,0.879 ± 0.05
CN[C@H]1C[C@@H](N)[C@H](O)[C@@H](O[C@@H]2O[C@H](CO)[C@H](O)[C@@H]3O[C@@]4(O[C@H]23)O[C@H]([C@@H](N)CO)[C@H](O)[C@H](O)[C@H]4O)[C@@H]1O,0.984 ± 0.14,0.571 ± 0.16,0.95 ± 0.14,1.19 ± 0.24,0.883 ± 0.02,1.029 ± 0.0074,0.933 ± 0.098,0.86 ± 0.2,0.8209 ± 0.0048
CCCCCCCCCCCCCCCC[n+]1ccccc1,1.17 ± 0.056,0.0233 ± 0.0026,0.134 ± 0.0094,0.0267 ± 0.011,0.341 ± 0.023,0.19333 ± 8.8e-05,0.0415 ± 0.016,0.0717 ± 0.02,0.617 ± 0.64
O=[N+]([O-])C(Br)(CO)CO,0.108 ± 0.15,0.618 ± 0.27,0.897 ± 0.11,0.327 ± 0.015,0.596 ± 0.031,0.198 ± 0.059,0.943 ± 0.084,0.0632 ± 0.019,0.348 ± 0.045
CCCCCCCCCCCCCCCC[n+]1ccccc1.[Cl-],1.22 ± 0.054,0.0141 ± 0.0023,0.581 ± 0.2,0.0538 ± 0.0068,0.3763 ± 0.00042,0.16 ± 0.039,0.2 ± 0.092,0.0629 ± 0.0016,0.2601 ± 0.0012
C[CH2][Hg][S]c1ccccc1C(=O)[O-].[Na+],0.069 ± 0.018,0.749 ± 0.37,1.12 ± 0.031,0.94 ± 0.3,0.649 ± 0.14,1.07 ± 0.093,1.03 ± 0.11,0.212 ± 0.01,0.959 ± 0.048
CN1C(=O)[C@]23CC4=CC=C[C@H](O)[C@H]4N2C(=O)[C@@]1(CO)SS3,0.669 ± 0.11,0.55 ± 0.14,1.06 ± 0.038,0.477 ± 0.68,0.859 ± 0.019,0.992 ± 0.012,0.947 ± 0.12,0.309 ± 0.13,0.838 ± 0.12
Cc1c(N)nc([C@H](CC(N)=O)NC[C@@H](N)C(N)=O)nc1C(=O)N[C@H](C(=O)N[C@@H](C)[C@H](O)[C@@H](C)C(=O)N[C@@H](C(=O)NCCc1nc(-c2nc(C(=O)NCCC[S+](C)C)cs2)cs1)[C@@H](C)O)[C@@H](O[C@H]1O[C@H](CO)[C@H](O)[C@@H](O)[C@H]1O[C@H]1O[C@H](CO)[C@@H](O)[C@H](OC(N)=O)[C@@H]1O)c1c[nH]cn1,0.0451 ± 0.064,0.749 ± 0.38,1.26 ± 0.078,0.485 ± 0.028,0.878 ± 0.06,0.998 ± 0.07,0.96 ± 0.12,0.863 ± 0.16,0.866 ± 0.032
